Results: PubChem BioAssay (NCATS)
Several values for one entry are separate records, joined by “and”; a condition that tells them apart may be missing. Equal entries are not always repeated. Results filed as inconclusive are left out. Some structures have more than one record in an assay (separate samples or runs), and their calls can disagree. Activity calls are given as the source filed them. Unless noted, calls come from the whole dose curve.

Experiments:
[1] = AP1 Signaling Pathway (AID 357; active = well fitted curve in either direction with a large enough effect, not every such curve was filed as active;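 note: ME-180 reporter cells stimulated with EGF at its EC50 level; % is set by controls: 0 for no effect and ±100 for the full control effect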)
Procedure, shortened: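 A ratiometric CCF4 readout (405 nm excitation; 460 and 530 nm emission) quantified AP-1-driven beta-lactamase in ME-180 cells after 5 h with compound and EC50 EGF; AC50 values were derived for activators and inhibitors.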

[2] = target: Cytochrome P450 1A2 (Homo sapiens) (UniProt P05177); test: p450-cyp1a2 (AID 410); note: potency is the fitted concentration of half-maximal effect;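 for activity change, negative = inhibition: -100% = full effect of reference inhibitor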
Sequence of Cytochrome P450 1A2 (Homo sapiens) (P05177 whole entry, looked up): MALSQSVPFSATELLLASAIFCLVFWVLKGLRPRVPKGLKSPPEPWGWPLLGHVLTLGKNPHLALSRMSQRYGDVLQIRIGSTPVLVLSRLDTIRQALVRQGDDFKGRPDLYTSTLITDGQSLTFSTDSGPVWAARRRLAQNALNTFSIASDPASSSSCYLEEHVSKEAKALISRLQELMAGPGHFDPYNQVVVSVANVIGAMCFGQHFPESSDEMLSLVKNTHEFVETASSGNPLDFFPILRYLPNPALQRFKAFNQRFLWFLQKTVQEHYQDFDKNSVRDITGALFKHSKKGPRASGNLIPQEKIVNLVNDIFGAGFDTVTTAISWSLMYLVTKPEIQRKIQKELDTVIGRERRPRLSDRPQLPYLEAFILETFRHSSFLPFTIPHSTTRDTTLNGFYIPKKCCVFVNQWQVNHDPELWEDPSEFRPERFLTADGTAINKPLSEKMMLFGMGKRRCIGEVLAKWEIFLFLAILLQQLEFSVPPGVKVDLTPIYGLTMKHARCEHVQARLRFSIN
Procedure, shortened: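 Human CYP1A2 (20nM) demethylated Luciferin-ME at its Km (100uM) in 100mM KPO4. After 10 min compound preincubation, NADPH regeneration ran the reaction 60 min at room temperature. Luciferin was read by luminescence, normalized to 57 uM furafylline.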

[3] = NFAT Signaling Pathway (AID 444; active = well fitted curve in either direction with a large enough effect, not every such curve was filed as active;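 note: carbachol stimulus at about its EC50 of 1 µM final; % is set by controls: 0 for no effect and ±100 for the full control effect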); conditions: Jurkat NFAT-bla M1, carbachol, beta-lactamase ratio, 5 h; at 38 µM (top of the series) unless noted
Procedure, shortened: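 Jurkat cells with NFAT-driven β-lactamase reporter and co-expressed M1 receptor, stimulated with carbachol (final 1 uM, ~EC50), compound titration, 5 h at 37 °C. CCF4 loaded 1 h at RT; 460/530 nm ratio gave %activity and AC50.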

[4] = target: Glucocorticoid receptor (Homo sapiens) (UniProt P04150); test: GR-GFP Redistribution (AID 450;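 active = compounds whose dose series gives a full or clear partial fitted curve of increased nuclear translocation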; note: potency is the fitted concentration of half-maximal effect); conditions: U2OS GR-GFP nuclear translocation, laser cytometry, 2 h
Sequence of Glucocorticoid receptor (Homo sapiens) (P04150 whole entry, looked up, the tested form may be a part): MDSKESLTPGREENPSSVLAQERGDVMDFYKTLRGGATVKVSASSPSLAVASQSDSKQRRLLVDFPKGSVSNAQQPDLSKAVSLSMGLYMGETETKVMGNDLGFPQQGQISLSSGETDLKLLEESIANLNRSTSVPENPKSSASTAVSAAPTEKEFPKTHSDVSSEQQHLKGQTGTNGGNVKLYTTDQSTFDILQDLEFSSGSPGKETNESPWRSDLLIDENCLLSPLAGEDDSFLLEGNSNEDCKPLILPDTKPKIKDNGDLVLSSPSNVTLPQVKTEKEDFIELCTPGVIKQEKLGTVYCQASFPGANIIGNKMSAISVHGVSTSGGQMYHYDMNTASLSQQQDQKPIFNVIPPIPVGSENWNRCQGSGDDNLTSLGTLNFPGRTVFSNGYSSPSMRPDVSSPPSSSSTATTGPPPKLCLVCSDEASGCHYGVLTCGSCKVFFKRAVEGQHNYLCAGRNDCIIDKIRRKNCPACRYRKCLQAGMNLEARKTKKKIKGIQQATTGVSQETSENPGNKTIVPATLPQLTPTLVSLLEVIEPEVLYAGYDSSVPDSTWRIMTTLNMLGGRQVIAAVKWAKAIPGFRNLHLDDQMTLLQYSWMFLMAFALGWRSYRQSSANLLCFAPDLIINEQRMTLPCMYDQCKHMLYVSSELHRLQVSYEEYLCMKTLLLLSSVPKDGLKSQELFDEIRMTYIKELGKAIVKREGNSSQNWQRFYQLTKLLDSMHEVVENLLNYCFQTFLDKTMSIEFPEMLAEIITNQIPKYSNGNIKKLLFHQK

[5] = target: Glucocorticoid receptor (Homo sapiens) (UniProt P04150); test: GR-EFC Redistribution (AID 451); conditions: CHO-K1 GR-EFC translocation, beta-gal luminescence, 2 h; note: potency is the fitted concentration of half-maximal effect
Procedure, shortened: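 CHO-K1 cells expressing nuclear EA and GR-ED fragments of b-gal; compounds titrated up to 46 uM final, 2 h at 37 C. GR nuclear translocation read as complemented b-gal luminescence after 1 h RT detection.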

[6] = target: 3',5'-cyclic-AMP phosphodiesterase 4B (Homo sapiens) (UniProt Q07343); test: qHTS Assay for Inhibitors of PDE-IV (AID 607; active = well fitted activation curve with a large enough effect in the main read-out, with a control signal flat, not every such curve was filed as active; note: % of control where 0% means no effect)
Sequence of 3',5'-cyclic-AMP phosphodiesterase 4B (Homo sapiens) (Q07343 whole entry, looked up): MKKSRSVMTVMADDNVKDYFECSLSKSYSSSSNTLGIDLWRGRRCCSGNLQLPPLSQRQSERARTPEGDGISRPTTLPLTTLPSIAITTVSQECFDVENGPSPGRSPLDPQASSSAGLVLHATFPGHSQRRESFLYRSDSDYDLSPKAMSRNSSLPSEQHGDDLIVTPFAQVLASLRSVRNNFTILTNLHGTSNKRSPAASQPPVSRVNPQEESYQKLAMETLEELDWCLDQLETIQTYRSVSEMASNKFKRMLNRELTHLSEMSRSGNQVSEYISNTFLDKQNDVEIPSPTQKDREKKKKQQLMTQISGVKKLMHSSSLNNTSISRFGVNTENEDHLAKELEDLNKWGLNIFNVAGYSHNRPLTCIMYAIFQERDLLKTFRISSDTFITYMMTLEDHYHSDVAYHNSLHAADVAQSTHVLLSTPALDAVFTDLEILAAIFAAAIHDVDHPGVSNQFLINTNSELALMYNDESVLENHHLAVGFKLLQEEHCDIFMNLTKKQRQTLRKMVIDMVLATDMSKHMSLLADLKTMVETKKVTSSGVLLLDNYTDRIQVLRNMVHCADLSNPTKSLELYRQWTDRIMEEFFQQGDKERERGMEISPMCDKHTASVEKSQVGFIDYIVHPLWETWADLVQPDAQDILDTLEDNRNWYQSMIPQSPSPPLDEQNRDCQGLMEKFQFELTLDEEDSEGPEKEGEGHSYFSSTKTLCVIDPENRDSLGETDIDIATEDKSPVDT
Procedure, shortened: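 Live HEK293 cells with a modified cyclic nucleotide-gated (CNG) channel report intracellular cAMP via membrane-potential dye fluorescence (ex 535/em 590 nm). Endogenous PDE-IV was targeted. Compounds were tested at up to 22.9 uM final; RO 20-1724 100 uM served as control.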

[7] = Stat Signaling Pathway (AID 446; active = well fitted curve in either direction with a large enough effect, not every such curve was filed as active;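 note: ME-180 cervical cancer cells given 40 pM IL-6 alongside compound; SIE-controlled beta-lactamase reporter measured as 460/530 nm FRET emission ratio; % is set by controls: 0 for no effect and ±100 for the full control effect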); conditions: ME-180 (cervical carcinoma) SIE beta-lactamase reporter, IL-6 stimulated, 5 h; at 38 µM (top of the series) unless noted
Procedure, shortened: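 IL-6/STAT signaling read in ME-180 cells via an SIE beta-lactamase reporter. Stimulus was 40 pM IL-6 (its AC50) for 5 hrs, so both activation and inhibition register.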

[8] = target: Mitogen-activated protein kinase 10 (Mus musculus) (UniProt Q61831); test: JNK3 AlphaScreen Assay (AID 530; active = well fitted curve in either direction with a large enough effect, not every such curve was filed as active;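 note: kinase came from lysate of stimulated human HepG2 cells; signal reports phosphorylation of biotinylated GST-cJun 1-79 at Ser73 with 10 µM ATP; % is set by controls: 0 for no effect and ±100 for the full control effect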)
Procedure, shortened: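 qHTS format: compounds tested as titrations against IL-1beta/TNF-alpha-activated HepG2 lysate JNK3 with biotin-GST-cJun substrate and 10 uM ATP at room temperature. Loss of anti-phospho-cJun AlphaScreen signal indicates inhibition.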

[9] = Cell Viability - BJ (AID 421); conditions: BJ fibroblast viability, qHTS;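 note: potency is the fitted concentration of half-maximal effect; cells exposed to compound for 40 hours at 37 °C before readout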
Procedure, shortened: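 Quantitative HTS: ATP depletion in BJ cells after 40 hr compound exposure in complete culture medium, detected with CellTiter-Glo; AC50 from standard Hill fits.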

[10] = Cell Viability - Jurkat (AID 426;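 active = dose-dependent loss of cell ATP signal giving a full or clear fitted curve, ranked by lower potency value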; note: potency is the fitted concentration of half-maximal effect); conditions: qHTS
Procedure, shortened: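 Jurkat (clone E6-1, human T-cell leukemia) cells, 5000/well in complete medium, were exposed to compound for 40 hr at 37 °C. Viability was read as intracellular ATP by CellTiter-Glo luminescence; AC50 came from Hill fits of concentration-response data.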

[11] = Cell Viability - HepG2 (AID 433); conditions: qHTS;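 note: potency is the fitted concentration of half-maximal effect; potency for ATP loss meaning cytotoxicity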
Procedure, shortened: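 HepG2 hepatocellular carcinoma cells (1500/well) were treated with compounds for 40 h at 37 °C in complete medium; intracellular ATP was read by CellTiter-Glo luminescence. Data were normalized to DMSO and 100 uM tamoxifen, and AC50 came from Hill fits.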

[12] = Cell Viability - MRC5 (AID 434); conditions: MRC5 lung fibroblast viability, qHTS;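 note: potency is the fitted concentration of half-maximal effect; potency reflects cytotoxicity seen as loss of intracellular ATP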
Procedure, shortened: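 MRC5 normal human lung fibroblasts, 1500 cells/well, exposed to compound for 40 hr at 37 C. Cellular ATP was read by CellTiter-Glo luminescence; data normalized to DMSO and 100 uM tamoxifen, with AC50 from Hill fits.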

[13] = Cell Viability - N2a (AID 540; active = well fitted curve in the direction sought with a large enough effect; an effect the other way counts as inactive or inconclusive;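 note: plate controls were DMSO alone for no effect and tamoxifen control for full effect; nearly all actives have a fitted effect of over 45% in size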); conditions: N2a mouse neuroblastoma cell viability; activity change, negative = cytotoxicity: at 92.2 µM (top of the series)
Procedure, shortened: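 Mouse neuroblastoma N2a cells (1500/well) were preincubated 5 hr at 37 °C, then exposed to compounds for 40 hr at 37 °C in complete medium. Viability was read as intracellular ATP by CellTiter-Glo luminescence; AC50 from Hill fits.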

[14] = Cell Viability - HUV-EC-C (AID 542; active = well fitted curve in the direction sought with a large enough effect; an effect the other way counts as inactive or inconclusive; note: % is set by controls: 0 for no effect and ±100 for the full control effect; nearly all actives have a fitted effect of over 35% in size)
Procedure, shortened: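 HUV-EC-C normal human vascular endothelial cells, 1000 cells/well, pre-incubated 5 hr at 37 °C, then exposed to compounds for 40 hr at 37 °C in complete medium. Viability measured as intracellular ATP by CellTiter-Glo luminescence; AC50 from Hill fits.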

[15] = Cell Viability - H-4-II-E (AID 543; active = well fitted curve in the direction sought with a large enough effect; an effect the other way counts as inactive or inconclusive; note: % is set by controls: 0 for no effect and ±100 for the full control effect; nearly all actives have a fitted effect of over 35% in size)
Procedure, shortened: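 Rat hepatoma H-4-II-E cells (1500/well) were plated, incubated 5 hr at 37 °C, then exposed to compounds for 40 hr at 37 °C. Cellular ATP was read by CellTiter-Glo luminescence; AC50 came from Hill-equation fits of concentration-response data.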

[16] = Cell Viability - SH-SY5Y (AID 544; active = well fitted curve in the direction sought with a large enough effect; an effect the other way counts as inactive or inconclusive;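 note: 0% = DMSO alone and -100% = 100 µM tamoxifen; nearly all actives have a fitted effect of over 55% in size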)
Procedure, shortened: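 Human neuroblastoma SH-SY5Y cells (1500/well) in complete medium were exposed to compounds for 40 hr at 37 °C; intracellular ATP was then quantified by CellTiter-Glo luminescence after 20 min at room temperature. AC50 came from Hill-equation concentration-response fits.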

[17] = Cell Viability - Renal Proximal Tubule (AID 545; active = well fitted curve in the direction sought with a large enough effect; an effect the other way counts as inactive or inconclusive;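 note: 0% = DMSO only and -100% = 100 µM tamoxifen; nearly all actives have a fitted effect of over 40% in size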); conditions: renal proximal tubule cells viability; activity change, negative = cytotoxicity: at 91.7 µM (top of the series)
Procedure, shortened: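 Primary rat renal proximal tubule cells (1000/well) were treated with compounds for 40 hr at 37 °C in complete medium. Intracellular ATP was measured by CellTiter-Glo luminescence, and AC50 values came from Hill-equation fits of concentration-response data.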

[18] = Cell Viability - Mesenchymal (AID 546; active = well fitted curve in the direction sought with a large enough effect; an effect the other way counts as inactive or inconclusive;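 note: cells exposed to compound for 40 hours before reading; 0% = DMSO only and -100% = 100 µM tamoxifen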)
Procedure, shortened: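 Human kidney mesenchymal cells from normal renal glomeruli, 1000 cells/well, rested 5 hr at 37 °C, then treated 40 hr at 37 °C in complete medium. Cellular ATP read by CellTiter-Glo luminescence; AC50 from Hill-equation fits.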

[19] = Cell Viability - NIH 3T3 (AID 541; active = well fitted curve in the direction sought with a large enough effect; an effect the other way counts as inactive or inconclusive;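 note: plate controls were DMSO alone for no effect and tamoxifen positive control for full effect; nearly all actives have a fitted effect of over 25% in size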); conditions: NIH 3T3 cell viability, qHTS; activity change, negative = cytotoxicity: at 92.2 µM (top of the series)
Procedure, shortened: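 NIH 3T3 mouse embryo fibroblasts (1000 cells/well) were plated in complete medium and treated with compound for 40 hr at 37 °C. Viability was read as intracellular ATP by CellTiter-Glo luminescence; AC50 values came from Hill-equation fits of concentration-response data.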

[20] = target: Lysosomal acid glucosylceramidase (Homo sapiens) (UniProt P04062); test: Glucocerebrosidase-p2 (AID 348; in the data active = potency below about 10 µM; note: potency is the fitted concentration of half-maximal effect); conditions: purified GBA, blue fluorogenic substrate, 40 min
Sequence of Lysosomal acid glucosylceramidase (Homo sapiens) (P04062 whole entry, looked up): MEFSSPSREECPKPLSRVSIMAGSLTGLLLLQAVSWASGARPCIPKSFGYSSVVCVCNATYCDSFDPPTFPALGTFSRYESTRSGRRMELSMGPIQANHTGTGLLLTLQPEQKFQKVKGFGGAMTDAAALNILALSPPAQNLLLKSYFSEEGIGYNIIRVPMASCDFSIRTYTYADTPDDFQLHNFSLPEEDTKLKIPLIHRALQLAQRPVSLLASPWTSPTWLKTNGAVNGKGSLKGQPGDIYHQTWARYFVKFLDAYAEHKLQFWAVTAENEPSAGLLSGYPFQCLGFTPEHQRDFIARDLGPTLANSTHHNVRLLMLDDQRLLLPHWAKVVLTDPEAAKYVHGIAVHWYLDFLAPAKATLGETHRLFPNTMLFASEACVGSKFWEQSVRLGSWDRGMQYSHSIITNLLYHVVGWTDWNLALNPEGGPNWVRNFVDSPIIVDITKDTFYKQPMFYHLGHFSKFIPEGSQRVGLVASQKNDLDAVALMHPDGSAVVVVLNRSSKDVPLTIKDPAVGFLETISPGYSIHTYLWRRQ
Procedure, shortened: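 Compounds titrated from 0.6 nM upwards against 0.2 nM enzyme in pH 5.9 citric acid/KH2PO4, taurocholate, tween-20; blue fluorogenic substrate 80 uM, 40 min room temperature, stopped and read Ex 365/Em 440 for AC50.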

## NCCc1ccc(S(=O)(=O)F)cc1
[1]
  outcome: inactive
[2]
  Potency: 15.8 µM (active)
[3]
  activity change, negative = inhibition: 2.53% (inactive)
[4]
  Potency: > 46 µM (inactive)
[5]
  Potency: > 46 µM (inactive)
[6]
  Potency: inactive

## C[N+](C)(C)CC#CCOC(=O)Nc1cccc(Cl)c1
[1]
  outcome: inactive
[3]
  activity change, negative = inhibition: 11.3% (inactive)
[4]
  Potency: > 46 µM (inactive)
[5]
  Potency: > 46 µM (inactive)
[6]
  Potency: inactive

## O=C(O)c1cc[c]([Hg][Cl])cc1
[1]
  outcome: inactive
[2]
  Potency: 3.16 µM (active)
[7]
  activity, negative = inhibition: -0.208% (inactive)
[4]
  Potency: > 46 µM (inactive)
[5]
  Potency: > 46 µM (inactive)

## COc1ccc2[nH]c3c(c2c1)CCNC3
[2]
  Potency: 3.16 µM (active)
[3]
  activity change, negative = inhibition: 4.34% (inactive)
[7]
  activity, negative = inhibition: 9.97% (inactive)
[4]
  Potency: > 46 µM (inactive)
[5]
  Potency: > 46 µM (inactive)
[8]
  outcome: inactive
[6]
  Potency: inactive

## O=S(=O)(O)c1cc(O)ccc1O
[1]
  outcome: inactive
[3]
  activity change, negative = inhibition: -8.18% [at 17.2 µM] (inactive)
[4]
  Potency: > 20.6 µM (inactive)
[5]
  Potency: > 20.6 µM (inactive)
[6]
  Potency: inactive

## CCCN(CCC)[C@@H]1CCc2cccc(O)c2C1
[2]
  Potency: inactive and 31.6 µM (active)
[3]
  activity change, negative = inhibition: -1.36% (inactive)
[7]
  activity, negative = inhibition: -0.802% (inactive)
[4]
  Potency: > 46 µM (inactive)
[5]
  Potency: > 46 µM (inactive)
[6]
  Potency: inactive

## O=P(O)(O)C(Cl)(Cl)P(=O)(O)O
[1]
  outcome: inactive
[2]
  Potency: inactive
[3]
  activity change, negative = inhibition: 10.1% (inactive)
[8]
  outcome: inactive
[6]
  Potency: inactive

## O=C1C=CC(=O)C=C1
[2]
  Potency: inactive
[9]
  Potency: > 92 µM (inactive)
[10]
  Potency: 31.4 µM (active)
[11]
  Potency: > 92 µM (inactive)
[12]
  Potency: > 92 µM (inactive)
[3]
  activity change, negative = inhibition: -3.4% (inactive)
[13]
  Potency: inactive
[14]
  Potency: inactive
[15]
  Potency: inactive
[16]
  Potency: inactive
[17]
  Potency: inactive
[18]
  Potency: inactive
[6]
  Potency: inactive

## COc1ccc2[nH]cc(CCN)c2c1
[1]
  outcome: inactive
[2]
  Potency: 1.58 µM (active)
[3]
  activity change, negative = inhibition: -0.77% (inactive)
[7]
  activity, negative = inhibition: -1.18% (inactive)
[4]
  Potency: > 46 µM (inactive)
[5]
  Potency: > 46 µM (inactive)
[8]
  outcome: inactive
[6]
  Potency: inactive

## CN1CCc2cccc(Cl)c2CC1
[1]
  outcome: inactive
[2]
  Potency: inactive
[3]
  activity change, negative = inhibition: 3.59% (inactive)
[7]
  activity, negative = inhibition: 15.3% (inactive)
[4]
  Potency: > 46 µM (inactive)
[5]
  Potency: > 46 µM (inactive)
[6]
  Potency: inactive

## NC(=O)c1cc(N2CC2)c([N+](=O)[O-])cc1[N+](=O)[O-]
[1]
  outcome: inactive
[2]
  Potency: inactive
[3]
  activity change, negative = inhibition: 1.65% (inactive)
[7]
  activity, negative = inhibition: 19.5% (inactive)
[4]
  Potency: > 46 µM (inactive)
[5]
  Potency: > 46 µM (inactive)
[8]
  outcome: inactive
[6]
  Potency: inactive

## CN1[C@@H]2CC[C@H]1CC(OC(=O)C1C=Nc3ccccc31)C2 (some centres undefined)
[1]
  outcome: inactive

## CN1CCC(c2c[nH]c3ccc(O)cc23)CC1
[1]
  outcome: inactive
[2]
  Potency: 31.6 µM (active)
[3]
  activity change, negative = inhibition: -5.82% (inactive)
[4]
  Potency: > 46 µM (inactive)
[5]
  Potency: > 46 µM (inactive)
[6]
  Potency: inactive

## CCCN(CCC)CCc1ccc(O)c(O)c1
[1]
  outcome: inactive
[3]
  activity change, negative = inhibition: -10.2% (inactive)
[4]
  Potency: > 46 µM (inactive)
[5]
  Potency: > 46 µM (inactive)
[6]
  Potency: inactive

## Cc1[nH]c2ccc(O)cc2c1CCN
[1]
  outcome: inactive
[2]
  Potency: 31.6 µM (active)
[3]
  activity change, negative = inhibition: 10.3% (inactive)
[4]
  Potency: > 46 µM (inactive)
[5]
  Potency: > 46 µM (inactive)
[6]
  Potency: inactive

## NCCCP(=O)(O)O
[1]
  outcome: inactive
[2]
  Potency: inactive
[3]
  activity change, negative = inhibition: -4.18% (inactive)
[7]
  activity, negative = inhibition: 26.4% (inactive)
[4]
  Potency: > 46 µM (inactive)
[5]
  Potency: > 46 µM (inactive)
[6]
  Potency: inactive

## CP(=O)(O)C1=CCNCC1
[2]
  Potency: inactive
[3]
  activity change, negative = inhibition: -1.42% (inactive)
[7]
  activity, negative = inhibition: -9.22% (inactive)
[4]
  Potency: > 46 µM (inactive)
[5]
  Potency: > 46 µM (inactive)
[6]
  Potency: inactive

## NNC(N)=O
[1]
  outcome: inactive
[9]
  Potency: > 92 µM (inactive)
[10]
  Potency: > 92 µM (inactive)
[11]
  Potency: > 92 µM (inactive)
[12]
  Potency: > 92 µM (inactive)
[4]
  Potency: > 46 µM (inactive)
[5]
  Potency: > 46 µM (inactive)
[8]
  outcome: inactive
[13]
  Potency: inactive
[19]
  Potency: inactive
[14]
  Potency: inactive
[15]
  Potency: inactive
[16]
  Potency: inactive
[17]
  Potency: inactive
[18]
  Potency: inactive
[6]
  Potency: inactive

## CNC(=O)OCC[N+](C)(C)C
[1]
  outcome: inactive
[2]
  Potency: inactive
[3]
  activity change, negative = inhibition: 3.8% (inactive)
[4]
  Potency: > 46 µM (inactive)
[5]
  Potency: > 46 µM (inactive)

## c1cc2c(c(NC3=NCCN3)c1)CCCC2
[20]
  Potency: > 11.4 µM (inactive)
[2]
  activity change, negative = inhibition: -17.1% [at 11.4 µM] (inactive)
[3]
  activity change, negative = inhibition: -5.58% [at 7.69 µM] (inactive)
[4]
  Potency: > 46 µM (inactive)
[5]
  Potency: > 9.22 µM (inactive)
[8]
  activity change, negative = inhibition: 3.19% [at 11.4 µM] (inactive)
[6]
  Potency: inactive

## CCCN1CCc2cc(O)cc3c2[C@H]1Cc1ccc(O)c(O)c1-3
[1]
  outcome: inactive
[2]
  Potency: 12.6 µM (active)
[4]
  Potency: > 46 µM (inactive)
[5]
  Potency: > 46 µM (inactive)
[6]
  Potency: inactive
